Shown are actives, neighbours in structure and some others; about 2% of the full set was active somewhere.
CHT inh = inhibitors of human choline transporter CHT. High affinity choline transporter 1 (Homo sapiens), Q9GZV3. CHT-expressing cells, membrane potential dye, choline response; hits give low values. B-score at 10 µM. 0.86% of 310,000 active;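 active = B-score over 3 SD under the library average, and starting fluorescence ratio not unusually high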;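 note: choline stimulus applied at its EC90 after an EC20 pre-addition; B-score computed on integrated fluorescence ratio after choline addition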
CHT allo act = CHT positive allosteric modulators, primary screen, cell-based, membrane potential dye, choline EC20. 0.49% of 310,000 active. AID 488977, 2010. B-score at 10 µM. CHT-expressing cells; hits give high values; LV-AA mutant CHT in HEK293 cells. High affinity choline transporter 1 (Homo sapiens), Q9GZV3;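 active = initial fluorescence not abnormally high and integrated response B-score, plate-corrected, over 3 SD above library mean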
Kir21 block = inhibitors of mouse Kir2.1 inward-rectifier potassium channel; HEK293-Kir2.1, FluxOR thallium flux fluorescence; hits give low values; B-score at 10 µM; 0.85% of 310,000 active; AID 1672, 2009;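 active = fluorescence ratio B-score at or below minus 3 SD of library scores, with starting-brightness B-score within 2 SD, cut at about -4.2 in these data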;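 note: channel flux triggered by added potassium and thallium sulfate stimulus; B-score of peak minus minimum fluorescence over baseline after thallium stimulus; more negative B-score means stronger Kir2.1 block with less thallium influx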
Target sequence (P35561 whole entry, looked up): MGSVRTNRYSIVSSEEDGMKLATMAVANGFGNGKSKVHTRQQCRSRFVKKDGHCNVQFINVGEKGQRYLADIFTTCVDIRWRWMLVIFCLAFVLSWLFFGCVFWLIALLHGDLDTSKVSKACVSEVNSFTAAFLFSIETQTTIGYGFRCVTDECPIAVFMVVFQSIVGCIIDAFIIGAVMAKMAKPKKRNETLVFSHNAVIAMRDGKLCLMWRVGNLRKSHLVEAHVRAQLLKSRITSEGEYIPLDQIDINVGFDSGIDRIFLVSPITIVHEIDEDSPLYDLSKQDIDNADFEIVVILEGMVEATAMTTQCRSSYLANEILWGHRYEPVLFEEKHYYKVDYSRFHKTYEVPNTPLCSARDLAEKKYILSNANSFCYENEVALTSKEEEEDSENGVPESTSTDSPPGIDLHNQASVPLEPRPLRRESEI
TAG inh = inhibitors of triacylglycerol accumulation, primary screen, cell-based, uHTS, fluorescence, H9c2; inhibition, % at 12.5 µM; H9c2 cells, Nile Red lipid (TAG) fluorescence; cells loaded with 200 µM oleic acid; 0.66% of 230,000 active;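 active = pattern-corrected inhibition of lipid staining of at least 50% with the nuclear-stain viability signal not falling by more than 50%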
CHT inh conf = CHT inhibitors, confirmation, cell-based, membrane potential dye, duplicate | CHT activity remaining % of control (hits give low values), % at 10 µM | 70% of 2,400 active | CHT-expressing cells, choline membrane potential dye; LV-to-AA substituted CHT, HEK293 cells | shares compounds with CHT inh;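 active = choline transporter activity left, mean of duplicates at 10 µM, below buffer-only control mean minus 3 SD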;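 note: depolarization triggered by choline at its EC90 following an EC20 pre-addition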
HEK293 CHT ctr = membrane potential effects in parental HEK293, counter-screen for CHT inhibitor project, cell-based, membrane potential dye. shares compounds with CHT inh. 4% of 2,400 active. AID 493222, 2011. choline response; active = decrease or increase beyond buffer ±3SD. membrane potential ratio readout (active if shifted either direction beyond buffer ±3SD; no single direction) at 10 µM;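 note: parental cells lack the transporter so any hit is non-specific; ratio is peak minus trough fluorescence over baseline after EC90 choline challenge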
Numbers stand for hits.

Results for C=C1CCC(C)C(C)(CCC2=CCOC2=O)C/C=C\C=C/1C(=O)O (stereo unspecified) ?
CHT inh: inactive; CHT allo act: inactive; Kir21 block: inactive

How did CC(NC(=O)CN(c1cccc(C(F)(F)F)c1)S(=O)(=O)c1ccc(Cl)c([N+](=O)[O-])c1)c1ccccc1 (stereo unspecified) do in these assays?
CHT inh: -6.2; CHT allo act: inactive; Kir21 block: inactive; CHT inh conf: inactive; HEK293 CHT ctr: inactive

How did COc1ccc(NC(=O)CN(C)C(=O)Cn2c(=O)oc3ccccc32)cc1 do in these assays?
CHT inh: inactive; CHT allo act: inactive; Kir21 block: inactive; TAG inh: inactive

How did CC(OC(=O)c1cc2sccc2n1C)C(=O)NC(C)(C)C (stereo unspecified) do in these assays?
CHT inh: -9.2; CHT allo act: inactive; Kir21 block: inactive; TAG inh: inactive; CHT inh conf: 59%; HEK293 CHT ctr: inactive

How did NC(N)=Nc1nc(CCN2C(=O)c3ccccc3C2=O)cs1 do in these assays?
CHT inh: -6.3; CHT allo act: inactive; Kir21 block: inactive; TAG inh: inactive; CHT inh conf: 30%; HEK293 CHT ctr: inactive

Results for COc1cc(CCC(=O)OCC(=O)NCc2ccc(Cl)cc2)cc(OC)c1OC ?
CHT inh: -6.53; CHT allo act: inactive; Kir21 block: -4.39; CHT inh conf: 66.1%; HEK293 CHT ctr: inactive

How did C#CCNc1c(C)c(C)nc2ncnn12 do in these assays?
CHT inh: -5; CHT allo act: inactive; Kir21 block: inactive; CHT inh conf: 23%; HEK293 CHT ctr: inactive

How did COC(=O)c1ccc(Cn2c(CN3CCOCC3)nc3ccccc3c2=O)o1 do in these assays?
CHT inh: -5.2; CHT allo act: inactive; Kir21 block: inactive; TAG inh: inactive; CHT inh conf: inactive; HEK293 CHT ctr: inactive

How did COc1ccc(C(CNC(=O)Nc2ccc(Cl)cc2)N2CCN(C)CC2)cc1 (stereo unspecified) do in these assays?
CHT inh: inactive; CHT allo act: inactive; Kir21 block: inactive

How did CCCC[C@@H]1C[C@H]1[C@@H](NC(=O)c1cccs1)c1ccc(C(F)(F)F)cc1 do in these assays?
CHT inh: inactive; CHT allo act: inactive; Kir21 block: inactive

Results for CCCCNC(=O)C1(C)CCCCN1C(=O)c1cc(C#N)cs1 (stereo unspecified) ?
TAG inh: inactive

Results for Oc1ccc(/C=N/N=C/c2ccc(O)c(O)c2)cc1O ?
CHT inh: inactive; CHT allo act: inactive; Kir21 block: inactive; TAG inh: inactive

What do the screens show for `CCCNS(=O)(=O)c1ccc(CCC(=O)Nc2cc(Cl)ccc2Oc2ccccc2)cc1`?
Kir21 block: inactive; TAG inh: inactive

What do the screens show for `CCCCCCc1nc2nc(Cl)c(Cl)nc2[nH]1`?
TAG inh: inactive

Results for CCOC(=O)c1nn(-c2ccc(Cl)cc2)c2nnc(Cc3ccc(C)cc3)c(=O)n12 ?
CHT inh: -5.9; CHT allo act: inactive; Kir21 block: inactive; CHT inh conf: inactive; HEK293 CHT ctr: inactive

How did NS(=O)(=O)c1ccc(CCNC(=O)CC(c2ccccc2)c2ccccc2)cc1 do in these assays?
CHT inh: inactive; CHT allo act: inactive; Kir21 block: inactive; TAG inh: inactive

Results for Cc1ccc(-c2nc3ccc(Cl)cc3n2OC(C)C(=O)O)cc1 (stereo unspecified) ?
CHT inh: inactive; CHT allo act: inactive; Kir21 block: inactive; TAG inh: inactive

Results for Cn1cccc1C(=O)NC(=O)COC(=O)CCNS(=O)(=O)c1ccc(Cl)cc1 ?
TAG inh: inactive

How did Cc1cc(C)cc(NS(=O)(=O)c2cnc(Cl)c(Cl)c2)c1 do in these assays?
CHT inh: -8; CHT allo act: inactive; Kir21 block: inactive; CHT inh conf: 52%; HEK293 CHT ctr: inactive

What do the screens show for `COc1cc(OC)c2c(c1)OC(=O)CC2c1ccc(C)cc1` (stereo unspecified)?
TAG inh: inactive

Results for COc1ccc(C(CCNCc2ccc(N(C)C)cc2)c2ccccc2OC)cc1 (stereo unspecified) ?
CHT inh: inactive; CHT allo act: inactive; Kir21 block: inactive

How did Cc1cccc(NC(=O)CN2CCN(C(=O)c3c(C)nn(Cc4ccccc4)c3C)CC2)c1C do in these assays?
TAG inh: inactive

Results for CCc1nnc(NC(=O)CSc2nnc(-c3ccccc3OC)n2-c2ccccc2)s1 ?
CHT inh: -5.5; CHT allo act: inactive; Kir21 block: inactive; TAG inh: inactive; CHT inh conf: 41%; HEK293 CHT ctr: inactive

Results for CCOC(=O)Cn1c(=O)cc(C)c2ccccc21 ?
CHT inh: inactive; CHT allo act: inactive; Kir21 block: inactive; TAG inh: inactive

How did CCn1c(SCC(=O)NCC(=O)Nc2ccc(F)cc2)nnc1-c1cccs1 do in these assays?
CHT inh: -6.02; CHT allo act: inactive; Kir21 block: inactive; CHT inh conf: inactive; HEK293 CHT ctr: inactive

Results for O=C1NC2(CCCCCC2)C(=O)N1Cc1cccc([N+](=O)[O-])c1 ?
CHT inh: inactive; CHT allo act: inactive; Kir21 block: inactive

Results for CCn1c(COc2ccc(=O)n(-c3ccccc3)n2)nnc1SCc1ccccc1 ?
CHT inh: inactive; CHT allo act: inactive; Kir21 block: inactive

What do the screens show for `Cc1nnc(SC(C)C(=O)Nc2sc3c(c2C#N)CCCC3)[nH]c1=O` (stereo unspecified)?
CHT inh: -5.2; CHT allo act: inactive; Kir21 block: inactive; CHT inh conf: 65%; HEK293 CHT ctr: inactive

How did COc1ccccc1C(=O)OCC(=O)Nc1ccccc1OC(F)F do in these assays?
CHT inh: -7.8; CHT allo act: inactive; Kir21 block: inactive; TAG inh: inactive; CHT inh conf: inactive; HEK293 CHT ctr: inactive

Results for CCCOc1ccccc1NC(=O)/C=C/c1ccc(OC)c(S(=O)(=O)N2CCOCC2)c1 ?
TAG inh: inactive

How did O=C1CC(c2cc(F)ccc2F)c2cc3c(cc2N1)CCC3 (stereo unspecified) do in these assays?
CHT inh: inactive; CHT allo act: inactive; Kir21 block: inactive; TAG inh: inactive

Results for CN1CCN(CC(O)COc2ccccc2)CC1 (stereo unspecified) ?
CHT inh: inactive; CHT allo act: inactive; Kir21 block: inactive; TAG inh: inactive

Results for Cc1ccc(/C=N/NC(=O)NC23CC4CC(CC(C4)C2)C3)o1 ?
CHT inh: inactive; CHT allo act: inactive; Kir21 block: inactive; TAG inh: inactive

Screening results from PubChem BioAssay.
